Screening results from PubChem.
KCNQ2 enhance: potentiators of rat KCNQ2 potassium channel. CHO-K1 KCNQ2, FluxOR thallium flux fluorescence; active compounds read high. 310,000 compounds, 0.54% hits. AID 2239, 2010. B-score at 10 µM. Potassium voltage-gated channel subfamily KQT member 2 (Rattus norvegicus), O88943;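 active = fluorescence ratio B-score at least 3 SD of library B-scores, with initial fluorescence B-score within 3 of them, cut at about 5.3 in these data; same plate scores as AID 2156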;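 note: B-score of peak minus minimum over baseline fluorescence ratio after K+ and Tl+ stimulus; positive B-score means potentiation of KCNQ2 with more thallium influx and brighter signal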
KCNQ2 inh: rat KCNQ2 potassium channel inhibitors, primary screen, cell-based, CHO-K1, FluxOR thallium flux, B-score; Potassium voltage-gated channel subfamily KQT member 2 (Rattus norvegicus), O88943; 20 min; active compounds read low; B-score at 10 µM; 310,000 compounds, 1.1% hits; AID 2156, 2009;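 active = fluorescence ratio B-score at most minus 3 library SDs, with starting brightness B-score within 2 library SDs, cut at about -5.5 in these data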
KCNQ2 inh conf: rat KCNQ2 potassium channel inhibitors, confirmation, cell-based, thallium flux | KCNQ2-expressing cells, inhibition; active compounds read low | 1,000 compounds, 57% hits | shares compounds with KCNQ2 inh | activity change, negative = inhibition, % at 10 µM
KCNQ1 spec: human KCNQ1 channel inhibition, counter-screen for KCNQ2 inhibitor project, cell-based, FluxOR thallium flux; shares compounds with KCNQ2 inh; 1,000 compounds, 15% hits; activity change, negative = inhibition, % at 10 µM; AID 493026, 2011; KCNQ1-expressing cells, FluxOR thallium flux fluorescence; active compounds read low;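 active = activity change at least 3 SD of negative controls below their mean in both duplicate wells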;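 note: CHO cells stably transfected with KCNQ1 and depolarized by potassium stimulus; peak minus minimum fluorescence over baseline after thallium addition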
Target sequence (P51787 whole entry, looked up): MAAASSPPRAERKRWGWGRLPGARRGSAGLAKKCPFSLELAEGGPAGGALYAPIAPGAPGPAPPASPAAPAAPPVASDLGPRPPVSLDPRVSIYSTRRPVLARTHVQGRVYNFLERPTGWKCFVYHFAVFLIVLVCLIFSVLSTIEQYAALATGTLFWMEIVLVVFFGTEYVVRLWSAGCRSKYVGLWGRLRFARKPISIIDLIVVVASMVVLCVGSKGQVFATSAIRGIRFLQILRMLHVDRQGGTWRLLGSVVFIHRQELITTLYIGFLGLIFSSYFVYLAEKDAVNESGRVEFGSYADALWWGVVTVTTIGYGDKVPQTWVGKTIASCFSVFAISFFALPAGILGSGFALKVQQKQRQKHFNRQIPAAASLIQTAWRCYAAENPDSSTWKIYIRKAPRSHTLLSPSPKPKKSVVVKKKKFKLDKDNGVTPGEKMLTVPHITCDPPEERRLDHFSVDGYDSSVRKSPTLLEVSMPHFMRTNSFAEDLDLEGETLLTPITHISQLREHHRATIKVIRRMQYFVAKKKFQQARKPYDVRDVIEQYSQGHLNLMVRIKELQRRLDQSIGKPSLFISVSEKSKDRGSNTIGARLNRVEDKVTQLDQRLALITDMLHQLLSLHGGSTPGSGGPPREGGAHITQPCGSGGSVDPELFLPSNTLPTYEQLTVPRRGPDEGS
CHO parental ctr: thallium flux change in parental CHO cells, counter-screen for KCNQ2 inhibitor project; 1,000 compounds, 14% hits; shares compounds with KCNQ2 inh; activity change, % at 10 µM; active compounds read low
KCNQ2 patch conf: rat KCNQ2 channel inhibitors, confirmation, cell-based, automated patch clamp, single concentration; KCNQ2-expressing cells, automated patch clamp current; calls only at 10 µM; 550 compounds, 49% hits; shares compounds with KCNQ2 inh; AID 588531, 2011
Numbers stand for hits. This is a sample that favours compounds with a hit; in the whole collection about 1.6% have one here. Unless noted, the rule behind the calls is not given here.

For CC(C)(C)c1cc(Cl)ccc1OCCn1ccnc1 the results were KCNQ2 enhance inactive and KCNQ2 inh inactive.
Screening CCN(CC)c1ccc(NC(=O)c2ccco2)cc1 returned KCNQ2 enhance inactive and KCNQ2 inh inactive.
`CCc1nnc(NC(=O)C(CC)CC)s1` gave KCNQ2 enhance inactive and KCNQ2 inh inactive.
C[n+]1cccc(C(=O)NNC(=O)C23CC4CC(CC(C4)C2)C3)c1 was read as KCNQ2 enhance inactive and KCNQ2 inh inactive.
O=C(Nc1ccc(Br)c(C(F)(F)F)c1)c1ccccc1 was read as KCNQ2 enhance inactive, KCNQ2 inh -7.71, KCNQ2 inh conf inactive, KCNQ1 spec inactive and CHO parental ctr inactive.
Cc1cc(C)n(-c2nc3ccccc3nc2N2CCN(C(=O)c3ccc(Cl)cc3)CC2)n1 was read as KCNQ2 enhance inactive, KCNQ2 inh -8.41, KCNQ2 inh conf -32.5%, KCNQ1 spec -30.5%, CHO parental ctr -24.5% and KCNQ2 patch conf active.
For Cc1cc(NC2CCCCC2)nc(NCc2ccccc2)n1 the results were KCNQ2 enhance inactive, KCNQ2 inh -8.31, KCNQ2 inh conf inactive, KCNQ1 spec inactive and CHO parental ctr inactive.
Cc1ccccc1OCCn1cc(C(=O)C(=O)N2CCOCC2)c2ccccc21 was read as KCNQ2 enhance inactive, KCNQ2 inh -8.47, KCNQ2 inh conf -33.0%, KCNQ1 spec inactive, CHO parental ctr inactive and KCNQ2 patch conf active.
`Fc1cc2[nH]c(=S)[nH]c2c(Br)c1N1CCSCC1` gave KCNQ2 enhance inactive and KCNQ2 inh inactive.
Clc1ccccc1CSc1cc2c(nn1)-c1ccccc1CC2 was read as KCNQ2 enhance inactive, KCNQ2 inh -8.1, KCNQ2 inh conf -19%, KCNQ1 spec inactive, CHO parental ctr inactive and KCNQ2 patch conf inactive.
COc1cccc(NC(=O)c2ccccc2N2C(=O)C3C4C=CC(C5CC45)C3C2=O)c1 (centres undefined) was read as KCNQ2 enhance inactive and KCNQ2 inh inactive.
CCC(Oc1ccccc1)C(=O)Nc1cc(C(F)(F)F)ccc1N1CCOCC1 (centres undefined) was read as KCNQ2 enhance inactive, KCNQ2 inh -7.04, KCNQ2 inh conf inactive, KCNQ1 spec inactive and CHO parental ctr inactive.
For O=C(NCc1csc2ccc(Cl)cc12)Nc1ccccc1 the results were KCNQ2 inh inactive.
For Cc1cccn2c(CNC3CCCc4ccccc43)c(C(=O)N3CCCCC3)nc12 (centres undefined) the results were KCNQ2 enhance inactive and KCNQ2 inh inactive.
COc1cc(N/N=C(\C)c2ccc(O)c(C)c2)nc(-c2ccccc2)n1 was read as KCNQ2 inh inactive.
For O=C(CN(c1ccc(Cl)c(Cl)c1)S(=O)(=O)c1ccccc1)N1CCc2ccccc2C1 the results were KCNQ2 enhance inactive, KCNQ2 inh -9.4, KCNQ2 inh conf -33%, KCNQ1 spec inactive, CHO parental ctr inactive and KCNQ2 patch conf active.
For CCOC(=O)N1CCN(CC(=O)Nc2nnc(C(F)(F)F)s2)CC1 the results were KCNQ2 inh inactive.
For OC(CNCc1ccc(Cl)cc1)(c1ccccc1)c1ccc(F)cc1 (centres undefined) the results were KCNQ2 enhance inactive, KCNQ2 inh -7.2, KCNQ2 inh conf -33%, KCNQ1 spec -34%, CHO parental ctr -32% and KCNQ2 patch conf inactive.
Cc1cccc(CSC2=NCCN2S(=O)(=O)c2ccc(F)cc2)c1 was read as KCNQ2 inh inactive.
O=C(O)c1cc(Cl)c(Cl)cc1C(=O)N(Cc1ccccc1)Cc1ccccc1 was read as KCNQ2 enhance inactive, KCNQ2 inh -7.45, KCNQ2 inh conf -30.0%, KCNQ1 spec inactive, CHO parental ctr inactive and KCNQ2 patch conf active.
For COc1ccc(N(C)S(=O)(=O)c2cccc(C(=O)N3CCN(S(=O)(=O)c4ccc(C)cc4)CC3)c2)cc1 the results were KCNQ2 enhance inactive and KCNQ2 inh inactive.
C=C(C)C1CC=C(C)/C(=N/NC(=O)COc2cccc3ccccc23)C1 (centres undefined) was read as KCNQ2 enhance inactive, KCNQ2 inh -9.2, KCNQ2 inh conf inactive, KCNQ1 spec inactive and CHO parental ctr inactive.
O=C(CCN1CCC(c2ccccc2)C1)c1ccccc1 (centres undefined) was read as KCNQ2 inh inactive.
